# Activity calls are given as the source filed them. Entries that show only a call come without a potency. Unless noted, calls come from the whole dose curve; as a rule, active = well fitted curve in the direction sought with a large enough effect in the repeat runs; inconclusive = weak or mixed curves; inactive = no such curve, though single readings can be large; an effect the other way counts as inactive or inconclusive.
# How the values were obtained:
# [1] = qHTS assay to identify small molecule antagonists of the thyroid receptor (TR) signaling pathway - cell viability counter screen (AID 743064); note: nearly all actives have a fitted effect of over 50% in size; note: potency is the fitted concentration of half-maximal effect
# Procedure, shortened: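 Same-well viability check: GH3.TRE-Luc cells stimulated with 1 nM T3 alongside test compound for 23.5 h, followed by CellTiter-Fluor fluorescence.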
# [2] = qHTS assay to identify small molecule antagonists of the thyroid receptor (TR) signaling pathway (AID 743065); note: nearly all actives have a fitted effect of over 55% in size; note: potency is the fitted concentration of half-maximal effect
# Procedure, shortened: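 GH3.TRE-Luc rat pituitary cells carrying two TR response elements driving luciferase were plated for 4 h, given compound plus 1 nM T3 (final), and incubated 23.5 h at 37 C. ONE-Glo luminescence measured reporter inhibition; CellTiter-Fluor fluorescence tracked cytotoxicity.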
# [3] = system: thyroid hormone receptor (rat, GH3 cells); assay: qHTS assay to identify small molecule agonists of the thyroid receptor (TR) signaling pathway (AID 743066; calls by dose curve; note: potency is the fitted concentration of half-maximal effect)
# [4] = qHTS assay to identify small molecule antagonists of the estrogen receptor alpha (ER-alpha) signaling pathway - cell viability counter screen (AID 743074; calls by dose curve;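 note: HEK293 cells carrying ER-alpha-UAS-bla reporter stimulated with 17beta-estradiol; nearly all actives have a fitted effect of over 45% in size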)
# [5] = target: Estrogen receptor (Homo sapiens) (UniProt P03372); assay: qHTS assay to identify small molecule agonists of the estrogen receptor alpha (ER-alpha) signaling pathway (AID 743075; calls by dose curve;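 note: HEK293 GripTite cells with ER-alpha and UAS-driven beta-lactamase reporter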; note: potency is the fitted concentration of half-maximal effect)
# [6] = qHTS assay to identify small molecule antagonists of the estrogen receptor alpha (ER-alpha) signaling pathway using the BG1 cell line (AID 743080; calls by dose curve;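 note: BG1 cells stimulated with 17beta-estradiol alongside compound; nearly all actives have a fitted effect of over 25% in size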)
# Procedure, shortened: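 Readout is ONE-Glo luminescence, taken 30 min at room temperature after reagent addition, preceded by a CellTiter-Fluor viability read; BG1-Luc-4E2 cells had received compound and 17beta-estradiol for 21.5 h at 37 C.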
# Aromatase (Homo sapiens) = Aromatase (Homo sapiens) (UniProt P11511); assay: qHTS assay to identify aromatase inhibitors (AID 743083); note: nearly all actives have a fitted effect of over 55% in size; note: potency is the fitted concentration of half-maximal effect
# [7] = qHTS assay to identify small molecule antagonists of the estrogen receptor alpha (ER-alpha) signaling pathway using the BG1 cell line - cell viability counter screen (AID 743081);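 note: compound given together with 17beta-estradiol as the ER stimulus; nearly all actives have a fitted effect of over 45% in size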; note: potency is the fitted concentration of half-maximal effect
# [8] = target: Estrogen receptor (Homo sapiens) (UniProt P03372); assay: qHTS assay to identify small molecule agonists of the estrogen receptor alpha (ER-alpha) signaling pathway using the BG1 cell line (AID 743079); conditions: BG1Luc4E2 cells, ERE-luciferase agonist, 22 h; activation: at 70.3 µM (top of the series); note: nearly all actives have a fitted effect of over 20% in size; note: potency is the fitted concentration of half-maximal effect
# Estrogen receptor (Homo sapiens), sequence (P03372 whole entry, looked up): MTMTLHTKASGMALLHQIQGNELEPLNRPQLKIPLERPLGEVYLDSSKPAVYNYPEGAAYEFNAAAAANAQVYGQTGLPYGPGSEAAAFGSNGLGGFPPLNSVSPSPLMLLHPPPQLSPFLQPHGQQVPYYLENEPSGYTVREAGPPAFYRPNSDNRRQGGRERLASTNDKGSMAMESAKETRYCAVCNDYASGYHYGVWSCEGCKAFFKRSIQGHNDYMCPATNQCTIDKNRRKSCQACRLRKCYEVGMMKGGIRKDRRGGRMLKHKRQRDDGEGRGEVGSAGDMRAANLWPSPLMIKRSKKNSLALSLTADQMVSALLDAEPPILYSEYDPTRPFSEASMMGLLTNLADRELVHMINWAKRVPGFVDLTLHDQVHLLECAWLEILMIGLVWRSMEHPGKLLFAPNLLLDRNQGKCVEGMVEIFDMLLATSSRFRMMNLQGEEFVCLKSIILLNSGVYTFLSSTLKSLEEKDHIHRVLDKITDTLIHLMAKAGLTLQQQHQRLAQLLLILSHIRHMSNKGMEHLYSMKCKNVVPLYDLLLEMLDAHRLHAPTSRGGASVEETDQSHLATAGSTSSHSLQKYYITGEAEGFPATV
# Aromatase (Homo sapiens), sequence (P11511 whole entry, looked up): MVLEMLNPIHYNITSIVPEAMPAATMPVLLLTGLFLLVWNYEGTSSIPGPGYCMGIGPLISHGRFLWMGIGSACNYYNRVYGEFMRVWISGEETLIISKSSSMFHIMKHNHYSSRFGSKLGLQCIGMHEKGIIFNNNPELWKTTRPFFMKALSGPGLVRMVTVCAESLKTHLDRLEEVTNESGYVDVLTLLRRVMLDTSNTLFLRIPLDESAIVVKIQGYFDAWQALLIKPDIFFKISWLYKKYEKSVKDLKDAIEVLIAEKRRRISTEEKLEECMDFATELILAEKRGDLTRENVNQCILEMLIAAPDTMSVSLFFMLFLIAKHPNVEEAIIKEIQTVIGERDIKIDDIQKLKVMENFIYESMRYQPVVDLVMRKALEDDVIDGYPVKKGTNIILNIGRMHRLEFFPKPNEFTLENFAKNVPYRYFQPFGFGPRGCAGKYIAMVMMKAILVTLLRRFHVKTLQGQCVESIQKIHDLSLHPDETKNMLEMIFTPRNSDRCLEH
Structure (SMILES),Potency [1],Potency [2],Potency [3],Potency [4],Potency [5],Potency [6],Potency (Aromatase (Homo sapiens)),Potency [7],Potency [8]
CO[C@@H]1[C@@H](O[C@@H]2O[C@H](C)[C@@H](O[C@H]3C[C@@](C)(O)[C@@H](OC(=O)CC(C)C)[C@H](C)O3)[C@H](N(C)C)[C@H]2O)[C@@H](CC=O)C[C@@H](C)C(=O)/C=C/C2OC2C[C@@H](C)OC(=O)C[C@H]1OC(C)=O (some centres not stated),29.8 µM (active),23.7 µM (active),inactive,inactive,inactive,inactive,inactive,–,–
NC(=O)OC[C@@H]1[C@H](NC(=O)/C(=N\OCC(=O)O)c2csc(N)n2)C(=O)N1S(=O)(=O)O,inactive,inactive,inactive,inactive,–,–,–,inactive,–
CC(C)(C)C1(O)CCN2CC3c4ccccc4CCc4cccc(c43)C2C1 (configuration not stated),26.6 µM (active),23.7 µM (active),inactive,inactive,inactive,–,29.8 µM (active),inactive,–
C=C(NC(=O)C(=C)NC(=O)c1csc(C2=N[C@@H]3c4csc(n4)[C@H]4NC(=O)c5csc(n5)[C@H]([C@](C)(O)[C@@H](C)O)NC(=O)[C@H]5CSC(=N5)C(=CC)NC(=O)C([C@@H](C)O)NC(=O)c5csc(n5)[C@]3(CC2)NC(=O)[C@H](C)NC(=O)C(=C)NC(=O)[C@H](C)NC(=O)C([C@@H](C)CC)NC2C=Cc3c([C@H](C)O)cc(nc3C2O)C(=O)O[C@@H]4C)n1)C(N)=O (some centres not stated),8.04 µM (active),12.7 µM (active),5.69 µM (active),inactive,–,inactive,inactive,–,inactive
CNC(=O)[C@H](Cc1c[nH]c2ccccc12)NC(=O)[C@@H](CC(=O)NO)CC(C)C,1.68 µM (active),inactive,inactive,inactive,–,–,–,2.66 µM (active),–
OC[C@@H](O)C(O)[C@H](O)CO,inactive,inactive,inactive,inactive,–,–,inactive,inactive,–
CNC(=O)c1c(I)c(C(=O)NCC(=O)Nc2c(I)c(C(=O)O)c(I)c(C(=O)NCCO)c2I)c(I)c(N(C)C(C)=O)c1I,inactive,inactive,inactive,inactive,–,–,–,inactive,–
C[C@H](O)[C@H](O)[C@H]1CNc2nc(N)[nH]c(=O)c2N1,inactive,inactive,inactive,inactive,inactive,inactive,inactive,–,inactive
CC[C@H](C)[C@@H]1NC(=O)[C@H](Cc2ccc(O)cc2)NC(=O)[C@@H](N)CSSC[C@@H](C(=O)N2CCC[C@H]2C(=O)N[C@@H](CC(C)C)C(=O)NCC(N)=O)NC(=O)[C@H](CC(N)=O)NC(=O)[C@H](CCC(N)=O)NC1=O,inactive,inactive,inactive,inactive,–,inactive,inactive,inactive,–
CC(=O)Oc1c(C)cc(OCC(O)CNC(C)C)c(C)c1C (configuration not stated),inactive,inactive,inactive,inactive,10.7 µM [inconclusive] (active),inactive,inactive,inactive,3.76 µM (active)
CC(=O)O[C@H]1C(=O)[C@@]2(C)[C@H]([C@H](OC(=O)c3ccccc3)[C@]3(O)C[C@H](OC(=O)[C@H](O)[C@@H](NC(=O)c4ccccc4)c4ccccc4)C(C)=C1C3(C)C)[C@]1(OC(C)=O)CO[C@@H]1C[C@@H]2O,0.266 µM (active),0.133 µM (active),inactive,inactive,inactive,–,inactive,–,–

# From PubChem BioAssay (Tox21)
